The campaign covered roughly 50,000 compounds. About 800 (1.6%) showed an effect of 50% or more. Only a selection was taken, and strong results are over-represented in it overall.
Target: Bcl-2-like protein 10 (Homo sapiens) (UniProt Q9HD36)
Experiment: TR3 peptide-Bcl-B binding displacers, biochemical primary FP assay, phenotype converters (AID 1240);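 also: 0% = Bcl-B with tracer peptide and DMSO and 100% = tracer peptide lacking Bcl-B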
Conditions: GST-Bcl-B / FITC-TR3 peptide fluorescence polarization; stronger effect = higher value; compound at 3.75 mg/L

Bcl-2-like protein 10 (Homo sapiens), sequence (Q9HD36 whole entry, looked up): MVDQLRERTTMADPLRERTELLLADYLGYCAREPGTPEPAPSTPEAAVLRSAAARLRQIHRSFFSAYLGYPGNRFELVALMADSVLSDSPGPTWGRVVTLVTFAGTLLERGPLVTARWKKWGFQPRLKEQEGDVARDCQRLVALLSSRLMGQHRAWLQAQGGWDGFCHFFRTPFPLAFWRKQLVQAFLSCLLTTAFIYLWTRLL

Row | Compound | displacement [%]
1 | Nc1sc(=S)nc2sc3c(c12)CCN(Cc1ccccc1)C3 | 74
2 | COc1cccc(-c2csc(/C(C#N)=C/c3ccc(C)o3)n2)c1 | -113
3 | CC(=O)n1cc(/C=C2\N=C(c3ccc(C(C)(C)C)cc3)OC2=O)c2ccccc21 | 72.1
4 | CC1CCN(Cc2c(O)ccc3c4c(c(=O)oc23)CCC4)CC1 | 12.8
5 | Cc1ccccc1OCCOc1ccc(/C=C2/SC(=S)N(C)C2=O)cc1 | 0.3
6 | O=C(O)CCN1C(=O)/C(=C/c2ccc(-c3ccc([N+](=O)[O-])cc3)o2)SC1=S | -59.7
7 | Cc1occc1C(=O)Nc1ccc(C(=O)O)cc1 | -1.9
8 | O=C(Nc1cc([N+](=O)[O-])ccc1Cl)c1cc(-c2ccc(Cl)cc2)nc2ccccc12 | 13.6
9 | N#C/C(=C/c1ccc(-c2ccc3c(c2)C(=O)NC3=O)o1)C(N)=O | 140
10 | Cc1ccccc1OCCn1cc(C=C2C(=O)NC(=S)NC2=O)c2ccccc21 | 6.1
11 | CC(=O)Nc1cc(-c2nc3ccccc3s2)ccc1Cl | 11.6
12 | CCOc1cc(/C=C2\SC(=S)N(CC(C)C)C2=O)ccc1O | 15.9
13 | O=C(Nc1ccccc1[N+](=O)[O-])c1ccccc1Cl | 8.4
14 | COc1ccc(/C=N/Nc2ncc(Br)cn2)cc1 | -11.3
15 | COc1ccccc1/C=C1/SC(=S)N(Cc2ccccc2)C1=O | 16.7
16 | O=C(Nc1cccc(NC(=O)c2ccccc2Cl)c1)c1ccc(-c2ccc(Br)cc2)o1 | 57.3
17 | O=C(CSc1nnc(-c2ccncc2)n1-c1ccccc1)c1ccc(F)cc1 | -2.7
18 | Cc1cc2[nH]c(=O)cc(-c3ccccc3)n2n1 | -5.3
19 | O=C1NC(=S)N(c2ccc(Cl)cc2)C(=O)C1=Cc1ccsc1 | 8.3
20 | CN(C1CCS(=O)(=O)C1)S(=O)C12CC3CC(CC(C3)C1)C2 (stereo not given) | -4.8
21 | CC(Oc1ccccc1)C(=O)NCc1cccnc1 (stereo not given) | 3.9
22 | CCOc1ccc(N2C(=O)CC(SC(=NC)Nc3ccc4c(c3)OCO4)C2=O)cc1 (stereo not given) | -6.7

Row | Compound | displacement [%]
23 | Cc1nc(-c2ccccc2)nc2[nH]ccc(=O)c12 | 11.9
24 | O=C1NC(=Nc2cccc(O)c2)S/C1=C\c1cccc(O)c1 | 1.9
25 | CCN(CC)c1ccc(NC(=O)COc2ccc(OC)cc2)cc1 | -5
26 | CCc1ccccc1NC(=O)/C(C#N)=C\c1ccc(Sc2ccccc2)o1 | -12.2
27 | Cc1ccc(C2/C(=C(\O)c3ccccc3)C(=O)C(=O)N2c2nncs2)cc1 (stereo not given) | 11.3
28 | O=C(O)c1ccc(Cl)c(-c2ccc(C=C3C(=O)c4ccccc4C3=O)o2)c1 | 99.1
29 | CCOC(=O)c1c(-c2ccc(OC)cc2)csc1NC(=O)c1cccc([N+](=O)[O-])c1 | 12.6
30 | COc1ccc(/C=C/C(=O)O)cc1S(=O)(=O)NCc1ccccc1 | 7.2
31 | COc1ccc(N2C(=O)NC(=O)/C(=C/c3ccc(-c4ccc([N+](=O)[O-])cc4)o3)C2=O)cc1 | 46.2
32 | O=C(Nc1sc2c(c1C(=O)Nc1ccccn1)CCCCC2)c1ccccc1F | -3
33 | O=C(NCC1CCCO1)c1ccc(C2SCC(=O)N2Cc2ccccc2)cc1 (stereo not given) | -12.3
34 | CN(C)/C=C/C=C/C(=O)c1ccc(/C=C/C=C/N(C)C)o1 | 36.1
35 | O=S(=O)(Nc1nc2ccccc2nc1Nc1cccc(O)c1)c1ccc(Cl)cc1 | 7.1
36 | S=C1NC(c2ccccc2)=NCN1c1ccccc1 | 1.8
37 | CCc1cc2c(=O)c(-c3nc4ccccc4[nH]3)coc2c(CN2CCOCC2)c1O | 8.5
38 | O=c1oc2c3c4c(cc2cc1CCO)CCCN4CCC3 | 75.8
39 | COc1ccccc1/C=C1\SC(=N)N(c2ccc(F)cc2)C1=O | -8.6
40 | O=C(c1ccccc1Cl)N1CCN(c2c(Cl)cccc2[N+](=O)[O-])CC1 | 8.5
41 | COc1ccc(Br)cc1/C=C/C(=O)Nc1nc2ccc(C)cc2s1 | -22.6
42 | NC(=O)c1ccc(NC(=O)C2CCCC2)cc1 | -4
43 | CC(C)CCn1c(=O)[nH]c2ccccc21 | 10.2
44 | O=C(Nc1ccccc1C(=O)Nc1ccccn1)c1ccc([N+](=O)[O-])cc1 | 45.1

Row | Compound | displacement [%]
45 | COc1ccc(-c2noc(-c3ccc(C)c([N+](=O)[O-])c3)n2)cc1OC | 54.4
46 | O=C(/C=C/c1ccc(-c2ccccc2[N+](=O)[O-])o1)Nc1ccc(NC(=O)c2ccco2)cc1 | -0.2
47 | O=C(O)c1ccc2c(c1)C(=O)N(c1ccc(-c3nnc(-c4ccccc4)o3)cc1)C2=O | 9
48 | Cc1cc([N+](=O)[O-])ccc1-c1ccc(C(=O)Nc2ccc(-c3nc4ccccc4o3)c(O)c2)o1 | 10.8
49 | O=C(O)C(Cc1ccccc1)n1c(O)c(/C=C2\C=Nc3ccccc32)sc1=S (stereo not given) | -2.3
50 | C[C@@H]1O[C@@H](Nc2ccc(Cl)cc2[N+](=O)[O-])[C@H](O)[C@H](O)[C@H]1O | 54.7
51 | CCOC(=O)C1=C(C)N=c2s/c(=C\C=C\c3ccccc3)c(=O)n2C1c1ccc(OC(C)=O)cc1 (stereo not given) | 16.9
52 | COc1ccc(NC(=O)/C(C#N)=C/c2cn(CC(=O)Nc3ccccc3)c3ccccc23)cc1 | -21.4
53 | Cc1ccsc1/C=C(/C#N)c1nc(-c2ccc(Br)cc2)cs1 | 132
54 | CN(C)c1ccc(/C=c2\sc3nc4ccccc4n3c2=O)cc1 | 107
55 | O=C1c2ccc(Oc3ccc([N+](=O)[O-])cc3)cc2C(=O)N1c1cccc(-c2nc3ccccc3o2)c1 | -3.8
56 | CCOC(=O)C1=C(O)/C(=C\c2ccc(OCC)cc2)N=C1C | 18.1
57 | CCOc1ccccc1C1Nc2ccccc2NC2=C1C(=O)CC(c1ccc(OC)c(OC)c1)C2 (stereo not given) | 11.3
58 | Cc1cc(C=C2C(=O)NC(=O)NC2=O)c(C)n1-c1ccc(Cl)cc1 | 106
59 | Cc1[nH]c(=O)c(C(=O)/C=C/c2cccs2)c2c1CCCC2 | 119
60 | CCOC(=O)c1ccccc1NC(=O)c1ccc(N(Cc2ccc(Cl)cc2)S(C)(=O)=O)cc1 | 12.1
61 | O=C1/C(=C/Nc2ccccc2NS(=O)(=O)c2ccc([N+](=O)[O-])cc2)CCc2ccccc21 | 8.1
62 | CCSc1nc2ccccc2n1Cc1ccc(OC)c([N+](=O)[O-])c1 | 10.5
63 | Cc1cc(/C=C2/SC(=S)NC2=O)c(-c2ccccc2)n1-c1ccccc1 | 0.7
64 | COc1cccc(-c2csc(-c3cc4cccc(OC)c4oc3=O)n2)c1 | -23.1
65 | COc1cc2nc(-c3ccc(Oc4ccc([N+](=O)[O-])cc4)cc3)oc(=O)c2cc1OC | 10.6

Source: PubChem BioAssay AID1240 (Sanford-Burnham Center for Chemical Genomics, 2008)
